# The supplement of paper PMC12282887
# ± gives the standard deviation of the averaged measurements.
# Tests used:
# Experiment in all cases: promoter activity interaction Z-score (Lux/OD deviation from empty-vector control); higher = stronger promoter induction by the compound
# [1] = system: E. coli BW25113 acrABp lux reporter
# Summary of the method: (§1)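 In 384-well plates, 40 µl LB Lennox cultures of E. coli BW25113 with low-copy luxCDABE promoter reporters grew at 37°C. Optical density at 600 nm and light output were recorded every 30 min for 12 h, with windows of 0–8 h for wild type and 1–9 h for deletion strains, and wells under 10% of the median growth value were left out. Each value is a Z-transformed residual of growth-normalised luminescence fitted against a control.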
# [2] = system: E. coli BW25113 ompFp lux reporter
# Summary of the method: as §1
# [3] = system: E. coli BW25113 robp lux reporter
# Summary of the method: as §1
# [4] = system: E. coli BW25113 soxSp lux reporter
# Summary of the method: as §1
# [5] = system: E. coli BW25113 tolCp lux reporter
# Summary of the method: as §1
# [6] = 18 µg/ml, genetic background: wild type
# [7] = 18 µg/ml, genetic background: ΔmarA
# [8] = 18 µg/ml, genetic background: Δrob
# [9] = 18 µg/ml, genetic background: ΔsoxS
# [10] = 36.1 µg/ml, genetic background: wild type
# [11] = 36.1 µg/ml, genetic background: ΔmarA
# [12] = 36.1 µg/ml, genetic background: Δrob
# [13] = 36.1 µg/ml, genetic background: ΔsoxS
# [14] = 72.1 µg/ml, genetic background: wild type
# [15] = 72.1 µg/ml, genetic background: ΔmarA
# [16] = 72.1 µg/ml, genetic background: Δrob
# [17] = 72.1 µg/ml, genetic background: ΔsoxS
# [18] = 144.2 µg/ml, genetic background: wild type
# [19] = 144.2 µg/ml, genetic background: ΔmarA
# [20] = 144.2 µg/ml, genetic background: Δrob
# [21] = 144.2 µg/ml, genetic background: ΔsoxS
structure (smiles),measurement,setting,value
C[C@]12CC[C@H]3[C@@H](CCC4=CC(=O)CC[C@@]43C)[C@@H]1CC[C@@H]2O [Testosterone],promoter activity interaction Z-score,[1]; [6],-0.445 ± 0.074
same,promoter activity interaction Z-score,[1]; [7],-0.76 ± 0.16
same,promoter activity interaction Z-score,[1]; [8],-0.613 ± 0.11
same,promoter activity interaction Z-score,[1]; [9],-0.272 ± 0.23
same,promoter activity interaction Z-score,[1]; [10],-0.494 ± 0.042
same,promoter activity interaction Z-score,[1]; [11],-1.03 ± 1.1
same,promoter activity interaction Z-score,[1]; [12],-0.524 ± 0.2
same,promoter activity interaction Z-score,[1]; [13],-0.556 ± 0.063
same,promoter activity interaction Z-score,[1]; [14],-0.447 ± 0.14
same,promoter activity interaction Z-score,[1]; [15],0.264 ± 0.87
same,promoter activity interaction Z-score,[1]; [16],-0.624 ± 0.12
same,promoter activity interaction Z-score,[1]; [17],-0.489 ± 0.08
same,promoter activity interaction Z-score,[1]; [18],-0.411 ± 0.019
same,promoter activity interaction Z-score,[1]; [19],-0.669 ± 0.41
same,promoter activity interaction Z-score,[1]; [20],-0.643 ± 0.08
same,promoter activity interaction Z-score,[1]; [21],-0.295 ± 0.29
same,promoter activity interaction Z-score,[2]; [6],-0.491 ± 0.12
same,promoter activity interaction Z-score,[2]; [7],-0.598 ± 0.2
same,promoter activity interaction Z-score,[2]; [8],-0.803 ± 0.57
same,promoter activity interaction Z-score,[2]; [9],0.195 ± 0.35
same,promoter activity interaction Z-score,[2]; [10],-0.432 ± 0.41
same,promoter activity interaction Z-score,[2]; [11],-1.1 ± 0.061
same,promoter activity interaction Z-score,[2]; [12],-0.418 ± 0.62
same,promoter activity interaction Z-score,[2]; [13],-0.713 ± 0.022
same,promoter activity interaction Z-score,[2]; [14],-0.907 ± 0.16
same,promoter activity interaction Z-score,[2]; [15],-0.501 ± 0.28
same,promoter activity interaction Z-score,[2]; [16],-0.424 ± 0.42
same,promoter activity interaction Z-score,[2]; [17],-0.715 ± 0.045
same,promoter activity interaction Z-score,[2]; [18],-0.6982 ± 0.0041
same,promoter activity interaction Z-score,[2]; [19],-0.969 ± 0.097
same,promoter activity interaction Z-score,[2]; [20],-0.395 ± 0.47
same,promoter activity interaction Z-score,[2]; [21],-0.339 ± 0.32
same,promoter activity interaction Z-score,[3]; [6],-0.462 ± 0.23
same,promoter activity interaction Z-score,[3]; [7],-1.03 ± 1.1
same,promoter activity interaction Z-score,[3]; [8],-1.05 ± 0.49
same,promoter activity interaction Z-score,[3]; [9],-0.195 ± 0.39
same,promoter activity interaction Z-score,[3]; [10],-0.445 ± 0.22
same,promoter activity interaction Z-score,[3]; [11],-1.14 ± 0.019
same,promoter activity interaction Z-score,[3]; [12],-0.289 ± 0.96
same,promoter activity interaction Z-score,[3]; [13],-0.498 ± 0.64
same,promoter activity interaction Z-score,[3]; [14],-0.398 ± 0.53
same,promoter activity interaction Z-score,[3]; [15],0.148 ± 0.41
same,promoter activity interaction Z-score,[3]; [16],-0.438 ± 1
same,promoter activity interaction Z-score,[3]; [17],-0.274 ± 0.099
same,promoter activity interaction Z-score,[3]; [18],-0.102 ± 0.59
same,promoter activity interaction Z-score,[3]; [19],-0.151 ± 0.4
same,promoter activity interaction Z-score,[3]; [20],-0.428 ± 0.35
same,promoter activity interaction Z-score,[3]; [21],0.0605 ± 0.79
same,promoter activity interaction Z-score,[4]; [6],-0.254 ± 0.24
same,promoter activity interaction Z-score,[4]; [7],-0.0384 ± 0.16
same,promoter activity interaction Z-score,[4]; [8],-0.165 ± 0.23
same,promoter activity interaction Z-score,[4]; [9],-0.0975 ± 0.27
same,promoter activity interaction Z-score,[4]; [10],-0.534 ± 0.01
same,promoter activity interaction Z-score,[4]; [11],-0.3 ± 0.046
same,promoter activity interaction Z-score,[4]; [12],-0.108 ± 0.14
same,promoter activity interaction Z-score,[4]; [13],-0.463 ± 0.35
same,promoter activity interaction Z-score,[4]; [14],-0.459 ± 0.01
same,promoter activity interaction Z-score,[4]; [15],-0.148 ± 0.037
same,promoter activity interaction Z-score,[4]; [16],-0.0584 ± 0.12
same,promoter activity interaction Z-score,[4]; [17],-0.399 ± 0.15
same,promoter activity interaction Z-score,[4]; [18],-0.398 ± 0.075
same,promoter activity interaction Z-score,[4]; [19],-0.389 ± 0.044
same,promoter activity interaction Z-score,[4]; [20],-0.368 ± 0.021
same,promoter activity interaction Z-score,[4]; [21],-0.448 ± 0.076
same,promoter activity interaction Z-score,[5]; [6],0.0813 ± 0.76
same,promoter activity interaction Z-score,[5]; [7],0.0835 ± 0.37
same,promoter activity interaction Z-score,[5]; [8],-0.682 ± 0.73
same,promoter activity interaction Z-score,[5]; [9],0.781 ± 0.5
same,promoter activity interaction Z-score,[5]; [10],0.191 ± 0.092
same,promoter activity interaction Z-score,[5]; [11],-1.71 ± 0.36
same,promoter activity interaction Z-score,[5]; [12],0.34 ± 0.48
same,promoter activity interaction Z-score,[5]; [13],-0.587 ± 0.0086
same,promoter activity interaction Z-score,[5]; [14],0.0036 ± 0.71
same,promoter activity interaction Z-score,[5]; [15],-0.0511 ± 0.6
same,promoter activity interaction Z-score,[5]; [16],0.112 ± 0.27
same,promoter activity interaction Z-score,[5]; [17],0.394 ± 0.17
same,promoter activity interaction Z-score,[5]; [18],0.135 ± 0.34
same,promoter activity interaction Z-score,[5]; [19],-0.734 ± 0.57
same,promoter activity interaction Z-score,[5]; [20],0.644 ± 0.24
same,promoter activity interaction Z-score,[5]; [21],0.344 ± 0.27
